Data taken from PMC12136788.
Positions count from the first letter of the chain named. In all, about 24,000 sequences were measured (“enrichment r”: median about 0.99, highest 2% from about 3.7 on). The sample holds the highest values, similar sequences and a random draw of the others, so the mix is not that of the screen.

T1: UNK ZnF1-3 (human, UniProt Q9C0B0 31-174)
T1 sequence: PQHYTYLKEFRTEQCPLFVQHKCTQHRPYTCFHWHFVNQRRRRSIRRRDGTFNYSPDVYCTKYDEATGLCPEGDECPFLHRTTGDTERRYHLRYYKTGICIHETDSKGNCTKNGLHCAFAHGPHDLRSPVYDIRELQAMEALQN

B1: 180848183_180848303_6210_CDS_ENSMUSG00000026494_ENSMUST00000161017|mouse|control|control (ssRNA)
RNA: GGGAGUUCUACAGUCCGACGAUCAUUGGACCUUUUCUUUUGGUUUUUGAGGCUCCUGCAUCUCCCUCCCACGGAGCUGCUGUUCUCGCUCAUGGAGUCCUGGGCUGAGGAUGCACUGCCGGUGGCCUCGCUGUCUCUCAUCAUCAACAGAGGAUUGAGCAUCA
B2: chr1:151039735:151039736:+_ENSG00000213190_ENST00000368921|hu_mus|FALSE|FALSE (ssRNA)
RNA: GGGAGUUCUACAGUCCGACGAUCCCCAGGCCUUCCAGCUCCGACAGAUCCAGUUCUGGGAUGGGCAUCCUCCAGAAAAGAAAGGAGCUGUACUGGCUACUUACAGGGUCCCUCAUGAUCCCCUGUUAGCAAUGAAUGACUAGGCAACAGAGGAUUGAGCAUCA
B3: chr16:45382771:45382772:-_ENSMUSG00000022661_ENSMUST00000163230|mus_mus|mus_mus_mus_hu_True|18_68 (ssRNA)
RNA: GGGAGUUCUACAGUCCGACGAUCCUGGGUCAUGUUAUAAGACAAAUGGACAGGGAGGGCAUGCUUCUGUAAAGAUGUGAGCUAUUGUCUAAGACUAACAAUAUUUAUCUAGCUAUAUAAAAAUAAGAAAUGAAUAAGUUAAGACAACAGAGGAUUGAGCAUCA
B4: chr8:35894604:35894605:-_ENSMUSG00000031529_ENSMUST00000033929|mus_hu|FALSE|FALSE (ssRNA)
RNA: GGGAGUUCUACAGUCCGACGAUCCUAUAGCAAUGCUUUAUAGAAGACAAACAGCUUAUUUCUAGGCUGUCAGGGACUUCUAGAAUAUUGAUGUUGUUAUUAGAAACAAUCCUCUGUAAUCCAGUCCCAGGUUGAAAUCUGAUCCAACAGAGGAUUGAGCAUCA
B5: chr16:45382771:45382772:-_ENSMUSG00000022661_ENSMUST00000163230|mus_mus|mus_mus_mus_hu_True|38_68 (ssRNA)
RNA: B3 RNA with U105G, A106C, U117A, A121U, U123A, A124G, A125U, G126U
B6: chr3:139078181:139078182:-_ENSG00000184432_ENST00000507777|hu_mus|FALSE|FALSE (ssRNA)
RNA: GGGAGUUCUACAGUCCGACGAUCCUGACUGGGUAAGUAAGUUCGGGCCAGGAAGGCAGCUUCUGGGAGUCUUCCUGUUCUGAUCAAGAGCUCUAGGCAAGCAUCAAGCUUGCCCUGUAAAAAAUAGCUCAUGAAUGCCACGUUCAACAGAGGAUUGAGCAUCA
B7: chr7:19156472:19156473:-_ENSG00000122691_ENST00000242261|hu_mus|FALSE|FALSE (ssRNA)
RNA: GGGAGUUCUACAGUCCGACGAUCGCUGCAGCUUGCCAUCUUGGAGUCCAGCUCGUCGCUCUGCAGGACCUGGUACAGGAAGUCGAUGUACCUGGCCGCCAGUUUGAGGGUCUGAAUCUUGCUCAGCUUGUCCGAGGGCAGCGUCAACAGAGGAUUGAGCAUCA
B8: chr12:39756943:39756944:-_ENSG00000139116_ENST00000544797|hu_mus|hu_hu_hu_mus_False|28_58 (ssRNA)
RNA: GGGAGUUCUACAGUCCGACGAUCGGUUUGGCUGUUACCCCCAAGGGAAUCCUGCAAGAGUCUUGUCAGCUUAGAGUCUCUAUAGGGGACAUGGGUGGCUCUCUUGCUCUUGUCUCCCAAGGCGCUGAUUACAUUCCCAAGAGCCAACAGAGGAUUGAGCAUCA
B9: chr8:95500983:95500984:-_ENSG00000164944_ENST00000437199|hu_hu|hu_hu_hu_mus_True|8_88 (ssRNA)
RNA: GGGAGUUCUACAGUCCGACGAUCAGAACACAUCUAUCGAGUAAAGGGAGCGUACAUACGGCCUCUACCACUGCCUCCACUAACAAACUUUCCUCUCGAGCCUCCACUGCCGCUAUUUGUACUAGCCCCAGGAAGGUCCAGGCCCAACAGAGGAUUGAGCAUCA
B10: chr17:90989275:90989276:-_ENSMUSG00000024109_ENSMUST00000160844|mus_mus|motif|central (ssRNA)
RNA: GGGAGUUCUACAGUCCGACGAUCAGAUGUUGUCUUGAAUUGGAAAAAUAGAUGCAUAGAGGUGUAGGCUUGCAAUGUAGCGGAGGCAACAUAGCUCGAUUUGGUCUUGAAGGUGACAGGAUCUGCGAUGAUGUUCCUGAAUCCCAACAGAGGAUUGAGCAUCA
B11: chrX:103214973:103214974:+_ENSMUSG00000031231_ENSMUST00000033582|mus_hu|FALSE|FALSE (ssRNA)
RNA: GGGAGUUCUACAGUCCGACGAUCAACAAUACAGAAAGUGGCUCCACUAGCUAAUACAGCAUUACCGUAUUUGUCAUGAAAAUCAGGUGUACGUUUCUGGUGGCUCUGCCUUGCCAUUGUUUGCUGAAUGCUUCGAACUUGGAGCAACAGAGGAUUGAGCAUCA
B12: chr2:35989780:35989781:-_ENSMUSG00000026889_ENSMUST00000028251|mus_hu|FALSE|FALSE (ssRNA)
RNA: GGGAGUUCUACAGUCCGACGAUCGCAUUCUCCAGGGGAAGAGUUUUGGUUUCUGCUUCCAUCAAUGUCUAUGAAAUACUCGUGGCCUCGGCGUGGUGCUCUCAGCUCAUGCCCGGAAACCAGGUCCCGACGCCGCGGUCAGACCAACAGAGGAUUGAGCAUCA
B13: 37444673_37445709_2339_CDS_ENSMUSG00000026113_ENSMUST00000027287|mouse|control|control (ssRNA)
RNA: GGGAGUUCUACAGUCCGACGAUCGUAGAGCUGCCGCAGGAAGCCACCGUCGUGCAGGCAGUUCCUCAGCUUGAUGAUAAAGCCACAGAUGAGGGCUGUCAGGGUUUGGCAGAAGACGACGUCACGGCGAUACUGCAGGCUGAGCAACAGAGGAUUGAGCAUCA
B14: chr21:32491406:32491407:-_ENSG00000156299_ENST00000286827|hu_hu|motif|central (ssRNA)
RNA: GGGAGUUCUACAGUCCGACGAUCCAUAGUAUUUUAAACCCUUCUUAGGAAGUGGACAUUGUGACAUGGGAAAAGAAAAAGCGGUAAACCUUUUUUUAAAAAAAAAAAAAAAAUUGAAAGUGCUAUAACUUGUUUUUCUUCUUACAACAGAGGAUUGAGCAUCA
B15: chrX:119742084:119742085:+_ENSG00000232119_ENST00000371317|hu_hu|FALSE|FALSE (ssRNA)
RNA: GGGAGUUCUACAGUCCGACGAUCAAAAGGAUAUUUGUGAAGUAAUCUUAGGGUUGGAUAAAAAGGCCCUUCUCUUUGUCUAAAAAAGAGUAAUUCUCCAUUUACUGUAAGGAUUUCUAUAUGUUCAUGGCAUCGGACUAUUUUCAACAGAGGAUUGAGCAUCA
B16: chr14:46222469:46222470:-_ENSMUSG00000037697_ENSMUST00000051310|mus_hu|FALSE|FALSE (ssRNA)
RNA: GGGAGUUCUACAGUCCGACGAUCAUUCUCUGAAACUGAGGUAGGUUCUUUAGCUGGGUUGAGAAAGCUUGGCUUCAUAUGUUCAUAAGGUAAAGGAUUUGAAGUAUUGUACCAGUGGAUCUGGACAGGUGAAAUGUUGCUGUACAACAGAGGAUUGAGCAUCA
B17: chr11:9308113:9308114:-_ENSG00000166471_ENST00000528080|hu_hu|motif|central (ssRNA)
RNA: GGGAGUUCUACAGUCCGACGAUCAUUAGGCAGAAAUGGUGUUAUUCUCAAAAAUAUAAUGUAGUUAAUGAGAUGUUCUCGGUGACGUUCAACCUGCUGUGACCAUUUUACUGCUUUCUCUGUUAGGUAUUUGUAUACAACUGGCAACAGAGGAUUGAGCAUCA
B18: chr5:106037793:106037794:+_ENSMUSG00000054720_ENSMUST00000067924|mus_mus|FALSE|FALSE (ssRNA)
RNA: GGGAGUUCUACAGUCCGACGAUCUGUUGUCUUGUGUGGAAAAGGAAAAAAAAAUAAUAUAGGAAAGGCAUUAGGACUACCUAAUUCUUUAUAUUGUAUUUGGUAGAAGCAUGUUUCAGUCAUACUCUGAUGAAAAAUAAGUUACAACAGAGGAUUGAGCAUCA
B19: chr5:106037793:106037794:+_ENSMUSG00000054720_ENSMUST00000067924|mus_mus|motif|central (ssRNA)
RNA: B18 RNA with U77G, A78G, U81G, A82G
B20: chr5:106037793:106037794:+_ENSMUSG00000054720_ENSMUST00000067924|mus_hu|motif|central (ssRNA)
RNA: GGGAGUUCUACAGUCCGACGAUCCUUUGUGUACAUUUUGUGUGAAAAGGAAAAAAAAAUAGGAAAGGCAUUAAGACGGCCGGAUUAUUUAUACUGUAUUUGGUAGAAGCGUGUUUCAGUCAAACUUUAACGAAAAAUAAGUUACAACAGAGGAUUGAGCAUCA
B21: 57185256_57189016_303_CDS_ENSG00000146143_ENST00000607273|human|control|control (ssRNA)
RNA: GGGAGUUCUACAGUCCGACGAUCUUCAUCUUCUAAGUUUUCUCUGUAGGAAAACUUGAGCUUCCGAAGCUCACUCUCCAACUUACUCUGGUAUUGUUCAGUUCCUUUCACAUAGCUCACUCCAAGAUUUUCAACUGAUUUUAACAACAGAGGAUUGAGCAUCA
B22: chr14:57521665:57521666:+_ENSMUSG00000021945_ENSMUST00000022511|mus_mus|FALSE|FALSE (ssRNA)
RNA: GGGAGUUCUACAGUCCGACGAUCAACAACGUCAUCAUCAUCUUCUACUGAUGAGUUCUGAAACUUACUAGAUCUAGACACUAAAGGAUUAGGUGGGCCACUAAAUGAAUUUCCUACGUUCGUGAGACUAGUUGCCAUGGCUGUCAACAGAGGAUUGAGCAUCA

Molecular target: T1, UNK ZnF1-3
Test: nsRBNS (natural sequence RNA bind-n-seq); RBNS binding buffer (assumed for nsRBNS): 25 mM Tris pH 7.5, 150 mM KCl, 3 mM MgCl2, 0.01% Triton X-100, 500 ug/ml BSA, 20 U/ml SUPERase-In, 4 C; UNK is unkempt and MSI1 is Musashi-1; names of the RNAs are library labels; protein concentration not given here; high values mean tight binding

| Binder | binding signal |
| --- | --- |
| B1 | 0.445 enrichment R |
| B2 | 1.11 enrichment R |
| B3 | 5.64 enrichment R |
| B4 | 0.4 enrichment R |
| B5 | 9.94 enrichment R |
| B6 | 0.848 enrichment R |
| B7 | 0.84 enrichment R |
| B8 | 0.774 enrichment R |
| B9 | 1.68 enrichment R |
| B10 | 1.21 enrichment R |
| B11 | 1.13 enrichment R |
| B12 | 0.583 enrichment R |
| B13 | 1.01 enrichment R |
| B14 | 1.34 enrichment R |
| B15 | 0.455 enrichment R |
| B16 | 1.5 enrichment R |
| B17 | 1.85 enrichment R |
| B18 | 4.57 enrichment R |
| B19 | 5.1 enrichment R |
| B20 | 3.77 enrichment R |
| B21 | 0.6 enrichment R |
| B22 | 1.09 enrichment R |
